The text below walks through data of PubChem BioAssay (Tox21).

Structures are written as SMILES. “And” between values parts separate entries of the source, which are not always exact repeats. Identical values can stand only once. Inconclusive results are not listed. Where a call stands in place of a potency, no number is given. Unmarked numbers belong to inactive results. The source made the active and inactive calls. Calls come from the whole dose curve; as a rule, active = well fitted cell-killing curve with a large enough effect in the repeat runs; inconclusive = weak or mixed curves; inactive = flat fitted curve, though single readings scatter.
Potency is the fitted concentration of half-maximal effect.

This test in a line: qHTS assay to identify small molecule antagonists of the estrogen related receptor (ERR) signaling pathway from Tox21 library - cell viability counter screen (AID 1224834). Note: nearly all actives have a fitted effect of over 30% in size. The settings on record: ERR reporter cells viability, CellTiter-Fluor, 17.5 h; series mostly up to 92.4 µM; viability change, negative = cytotoxic: at the top concentration. From the text:
National Center for Advancing Translational Sciences [NCATS]
NIH Chemical Genomics Center [NCGC]
U.S. Environmental Protection Agency [EPA]
National Institutes of Environmental Health Sciences [NIEHS]
National Toxicology Program [NTP]
U.S. Food and Drug Administration [FDA]
Estrogen related receptors (ERRs), the first orphan nuclear receptors discovered, play an important role in the control of cellular energy metabolism. ERRs are required for high-energy production in response to the environmental challenges. ERR-alpha was also identified as an adverse marker for breast cancer progression; ERR-alpha-positive tumors have a poor prognosis. To screen and to identify environmental compounds that perturb the ERR signaling pathways could provide valuable information for potential therapeutic or preventive measures in the treatment of metabolic disease. To differentiate true ERR antagonists or agonist from cytotoxic substances, the assay is multiplexed with cell viability assay.
Tox21 Assay Protocol Summary:
The ERR cells were dispensed at 2,000 cells/5 ul/well in 1536-well white plates using a Multidrop dispenser. After the assay plates were incubated at a 37 C/5% CO2 incubator for 6 hours, 23 nL of compounds dissolved in DMSO, positive and negative controls or DMSO only was transferred to the assay plate by a pin tool. The plates were incubated at 37 C for 17.5 hours. 1 ul/well of CellTiter-Fluor reagent was added into the assay plates using a Flying Reagent Dispenser. After 30-minute incubation at 37 C/5% CO2, the fluorescence intensity in the plates was measured using a ViewLux plate reader.
`O=[N+]([O-])c1ccc(Cl)c([N+](=O)[O-])c1`: the Potency is 24.7 µM (active) and 38.6 µM (active). With `N#Cc1cccnc1`, the Potency entry was “inactive”.

For `CC[n+]1c(-c2ccccc2)c2cc(N)ccc2c2ccc(N)cc21`, the Potency is 24.2 µM (active) and 6.68 µM (active). On to `O=C(O)c1nn(Cc2ccc(Cl)cc2Cl)c2ccccc12`, for which the Potency entry is “inactive”. As for `CCCCC(C#N)(Cn1cncn1)c1ccc(Cl)cc1` (stereo not given), the “viability change, negative = cytotoxic” value is -11.7%.

Regarding `CC(C)(C#N)N=NC(C)(C)C#N`, the Potency result was “inactive”. Same read-out and setting: to `ClCc1ccccn1` belongs “inactive”. Consider `N#Cc1c(Cl)c(Cl)c(Cl)c(C#N)c1Cl`, for which the Potency is 7.55 µM (active) and 21.7 µM (active). `COc1ccc(CO)cc1`: the Potency result is “inactive”. Turning to `Cl`, the Potency result is “inactive”. Same read-out and setting: to `CN(C)c1nc(=O)n(C2CCCCC2)c(=O)n1C` belongs “inactive”; to `S=c1[nH]c2ccccc2[nH]1`, “inactive”. For `Cc1cccc(N=Nc2ccc(N(C)C)cc2)c1`, the Potency was 27.3 µM (active). On to `C[N+](C)(C)CC(=O)O`, for which the Potency entry is “inactive”.

As for `Nc1ccc([N+](=O)[O-])cc1N`, the Potency is 48.5 µM (active) and 24.3 µM (active).

Consider `CCC/C=N/O`, for which the Potency entry is “inactive”. With `ClCC(Cl)CCl`, the Potency entry is “inactive”. As to `CCCCOCC1CO1` (stereo not given), the Potency result is “inactive”. Consider `O=C1CCCO1`, for which the Potency entry is “inactive”. As for `CCC1(c2ccc(N)cc2)CCC(=O)NC1=O` (stereo not given), the Potency entry was “inactive”. In the case of `CC(C)Nc1nc(Cl)nc(NC(C)C)n1`, the Potency entry was “inactive”. As for `COP(=S)(OC)Oc1ccc(S(=O)(=O)N(C)C)cc1`, the Potency result was “inactive”. As for `CC1CC(=O)O1` (stereo not given), the Potency entry is “inactive”.

Turning to `COc1ccc(O)c(C(C)(C)C)c1`, the Potency entry is “inactive”.

Regarding `CC(C)(c1ccccc1)c1ccc(O)c(C(C)(C)c2ccccc2)c1`, the Potency was 54 µM (active) and 54.5 µM (active). The same measure, in the same setting: to `Nc1ccc2ccccc2c1` belongs “inactive”; to `Clc1cccc(Cl)c1`, “inactive”; to `N#Cc1nn(-c2c(Cl)cc(C(F)(F)F)cc2Cl)c(N)c1S(=O)C(F)(F)F` (stereo not given), 27.5 µM (active) and 29.8 µM (active). Still for that read-out and setting: in the case of `CCOP(=S)(OCC)OP(=S)(OCC)OCC` it was “inactive”; in that of `CCC[CH2][Sn]([Cl])([Cl])[CH2]CCC`, 981 nM (active) and 1.09 µM (active). Consider `[Cl-].[Cl-].[Cl-].[Fe+3]`, for which the “viability change, negative = cytotoxic” value is 1.26%. For the molecule `CC(C)(O)C(=O)Nc1ccc([N+](=O)[O-])c(C(F)(F)F)c1`, the “viability change, negative = cytotoxic” value is -2.87% [at 42.5 µM]. In the case of `CCC(=O)Nc1ccc(Cl)c(Cl)c1`, the Potency entry was “inactive”. Regarding `C=C(C)C#N`, the Potency result is “inactive”. For `CC1(C)Cc2cccc(O)c2O1`, the Potency result is “inactive”. Consider `CCCCCCCC[N+](C)(CCCCCCCC)CCCCCCCC`, for which the Potency is 17.2 µM (active) and 1.72 µM (active) and 21.7 µM (active).

As for `CCCCOCCOC(C)=O`, the Potency result was “inactive”. For `Brc1ccc(Br)cc1`, the Potency result was “inactive”. With `C[N+](C)(C)CC(=O)[O-]`, the Potency entry is “inactive”. With `CC(C)CON=O`, the Potency result was “inactive”.
